Tests used:
Test in all cases: DAPPL (digital affinity profiling via proximity ligation, sequencing); 10 mM Tris-HCl pH 7.5, 50 mM NaCl, 1 mM DTT, 4% glycerol, room temperature, 30 min; GST-TFs on glutathione beads, 16-mer random dsDNA library, 0.1% formaldehyde crosslink after washing; high values mean tight binding
FEV = molecular target: T1, FEV (Homo sapiens, UniProt Q99581 1-238); conditions: protein: recombinant; tags: N-terminal GST; dsDNA, one strand shown
T1 sequence: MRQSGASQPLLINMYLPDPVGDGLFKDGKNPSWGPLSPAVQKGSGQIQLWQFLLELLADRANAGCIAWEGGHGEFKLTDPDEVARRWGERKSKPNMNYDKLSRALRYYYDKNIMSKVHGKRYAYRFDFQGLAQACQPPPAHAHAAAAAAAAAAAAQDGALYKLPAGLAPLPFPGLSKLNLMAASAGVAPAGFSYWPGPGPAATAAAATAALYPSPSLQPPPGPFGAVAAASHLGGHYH
Procedure, shortened: (§1)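 After expression in yeast as GST fusions, human transcription factors were bound to glutathione beads, DNA-barcoded and mixed with a tag-only sample. The pools were incubated with 200 nmole of a 16-mer random double-stranded DNA library in Tris/NaCl/DTT/glycerol buffer (30 min, room temperature), washed and crosslinked with 0.1% formaldehyde. Proximity ligation with BsaI/T4 ligase ran for 1 h at 37 °C, before PCR amplification and sequencing on an Illumina NextSeq500. Binding signal is a hexamer's read frequency for a factor divided by its frequency for the tag-only sample.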

ETV5 = ETV5 (Homo sapiens, UniProt P41161 1-510); conditions: protein: recombinant; tags: N-terminal GST; dsDNA, one strand shown
Sequence of ETV5 (P41161 whole entry): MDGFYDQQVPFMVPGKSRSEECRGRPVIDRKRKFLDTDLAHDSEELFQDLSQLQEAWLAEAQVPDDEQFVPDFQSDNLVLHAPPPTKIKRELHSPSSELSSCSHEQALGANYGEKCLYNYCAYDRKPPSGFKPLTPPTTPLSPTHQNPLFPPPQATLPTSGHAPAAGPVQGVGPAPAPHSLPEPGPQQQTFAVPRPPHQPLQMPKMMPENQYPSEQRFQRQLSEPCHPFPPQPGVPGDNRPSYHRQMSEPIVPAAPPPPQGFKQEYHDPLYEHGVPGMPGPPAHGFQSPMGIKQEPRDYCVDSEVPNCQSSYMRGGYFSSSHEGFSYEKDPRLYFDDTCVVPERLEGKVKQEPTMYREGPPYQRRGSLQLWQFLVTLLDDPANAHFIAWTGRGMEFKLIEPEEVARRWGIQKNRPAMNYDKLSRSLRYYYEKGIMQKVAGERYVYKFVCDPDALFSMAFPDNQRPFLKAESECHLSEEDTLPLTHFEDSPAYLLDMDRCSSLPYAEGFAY
Procedure, shortened: as §1

HSF1 = HSF1 (Homo sapiens, UniProt Q00613 1-529); conditions: protein: recombinant; tags: N-terminal GST; chain copies: 3; dsDNA, one strand shown
Sequence of HSF1 (Q00613 whole entry): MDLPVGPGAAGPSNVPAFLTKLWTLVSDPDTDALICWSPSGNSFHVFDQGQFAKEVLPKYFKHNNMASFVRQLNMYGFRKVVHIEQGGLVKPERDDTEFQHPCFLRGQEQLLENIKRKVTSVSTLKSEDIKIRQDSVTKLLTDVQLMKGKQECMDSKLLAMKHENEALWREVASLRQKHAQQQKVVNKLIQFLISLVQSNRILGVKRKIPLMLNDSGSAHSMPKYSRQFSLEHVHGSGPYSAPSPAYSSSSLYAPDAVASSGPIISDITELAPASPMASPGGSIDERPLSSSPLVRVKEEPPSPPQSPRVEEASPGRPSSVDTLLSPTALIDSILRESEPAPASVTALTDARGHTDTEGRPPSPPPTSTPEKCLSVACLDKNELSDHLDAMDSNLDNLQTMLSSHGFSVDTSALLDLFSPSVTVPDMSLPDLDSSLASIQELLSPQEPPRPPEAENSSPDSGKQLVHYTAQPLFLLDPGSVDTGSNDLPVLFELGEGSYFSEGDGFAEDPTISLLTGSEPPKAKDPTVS
Procedure, shortened: as §1

SPIC = molecular target: T2, SPIC (Homo sapiens, UniProt Q8N5J4 1-248); conditions: protein: recombinant; tags: N-terminal GST; dsDNA, one strand shown
T2 sequence: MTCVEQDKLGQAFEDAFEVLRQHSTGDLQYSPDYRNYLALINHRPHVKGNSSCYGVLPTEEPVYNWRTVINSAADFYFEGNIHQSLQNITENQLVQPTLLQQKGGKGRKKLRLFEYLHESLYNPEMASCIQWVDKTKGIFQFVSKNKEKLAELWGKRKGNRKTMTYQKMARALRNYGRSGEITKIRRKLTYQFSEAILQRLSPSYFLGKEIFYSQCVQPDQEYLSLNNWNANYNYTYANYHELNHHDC
Procedure, shortened: as §1

ELF4 = ELF4 (Homo sapiens, UniProt Q99607 1-663); conditions: protein: recombinant; tags: N-terminal GST; dsDNA, one strand shown
Sequence of ELF4 (Q99607 whole entry): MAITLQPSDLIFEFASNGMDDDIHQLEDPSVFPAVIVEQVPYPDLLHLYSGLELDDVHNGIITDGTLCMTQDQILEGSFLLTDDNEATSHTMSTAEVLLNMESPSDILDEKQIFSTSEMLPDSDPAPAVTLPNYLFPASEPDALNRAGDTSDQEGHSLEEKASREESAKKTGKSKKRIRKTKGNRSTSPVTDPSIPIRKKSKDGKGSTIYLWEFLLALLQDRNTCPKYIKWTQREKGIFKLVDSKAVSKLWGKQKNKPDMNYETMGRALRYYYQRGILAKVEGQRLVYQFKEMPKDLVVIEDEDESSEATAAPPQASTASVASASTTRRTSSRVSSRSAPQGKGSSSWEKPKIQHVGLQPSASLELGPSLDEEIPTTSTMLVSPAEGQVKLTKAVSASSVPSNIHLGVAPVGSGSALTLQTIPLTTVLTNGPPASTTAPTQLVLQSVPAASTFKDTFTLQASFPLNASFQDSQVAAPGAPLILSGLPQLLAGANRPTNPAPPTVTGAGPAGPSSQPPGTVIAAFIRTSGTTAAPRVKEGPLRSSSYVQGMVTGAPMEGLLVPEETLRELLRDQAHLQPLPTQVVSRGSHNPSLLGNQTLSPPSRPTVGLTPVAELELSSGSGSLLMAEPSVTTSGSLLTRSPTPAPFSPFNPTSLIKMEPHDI
Procedure, shortened: as §1

ELK4 = molecular target: T3, ELK4 (Homo sapiens, UniProt P28324-2 1-405); conditions: protein: recombinant; tags: N-terminal GST; dsDNA, one strand shown
T3 sequence: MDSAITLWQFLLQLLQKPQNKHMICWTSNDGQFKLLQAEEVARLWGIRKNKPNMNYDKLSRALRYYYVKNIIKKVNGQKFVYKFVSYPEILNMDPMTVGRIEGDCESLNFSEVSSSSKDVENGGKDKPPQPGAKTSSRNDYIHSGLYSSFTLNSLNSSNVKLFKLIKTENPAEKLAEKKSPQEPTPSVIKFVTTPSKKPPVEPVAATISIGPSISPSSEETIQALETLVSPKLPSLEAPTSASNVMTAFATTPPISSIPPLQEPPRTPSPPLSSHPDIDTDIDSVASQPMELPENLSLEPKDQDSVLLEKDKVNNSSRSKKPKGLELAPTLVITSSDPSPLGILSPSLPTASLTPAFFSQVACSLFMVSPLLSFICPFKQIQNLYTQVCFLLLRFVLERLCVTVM
Procedure, shortened: as §1

ETV2 = molecular target: T4, ETV2 (Homo sapiens, UniProt O00321 1-342); conditions: protein: recombinant; tags: N-terminal GST; dsDNA, one strand shown
T4 sequence: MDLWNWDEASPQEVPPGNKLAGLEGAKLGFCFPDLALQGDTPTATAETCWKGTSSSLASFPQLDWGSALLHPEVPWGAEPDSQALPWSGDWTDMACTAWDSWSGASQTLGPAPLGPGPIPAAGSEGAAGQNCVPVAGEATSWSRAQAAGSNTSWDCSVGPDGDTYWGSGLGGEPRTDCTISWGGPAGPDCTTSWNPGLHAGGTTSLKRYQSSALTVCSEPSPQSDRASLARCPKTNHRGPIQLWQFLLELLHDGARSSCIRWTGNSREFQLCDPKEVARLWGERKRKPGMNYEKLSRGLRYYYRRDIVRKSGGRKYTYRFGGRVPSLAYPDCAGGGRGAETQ
Procedure, shortened: as §1

ELF3 = molecular target: T5, ELF3 (Homo sapiens, UniProt P78545 1-371); conditions: protein: recombinant; tags: N-terminal GST; dsDNA, one strand shown
T5 sequence: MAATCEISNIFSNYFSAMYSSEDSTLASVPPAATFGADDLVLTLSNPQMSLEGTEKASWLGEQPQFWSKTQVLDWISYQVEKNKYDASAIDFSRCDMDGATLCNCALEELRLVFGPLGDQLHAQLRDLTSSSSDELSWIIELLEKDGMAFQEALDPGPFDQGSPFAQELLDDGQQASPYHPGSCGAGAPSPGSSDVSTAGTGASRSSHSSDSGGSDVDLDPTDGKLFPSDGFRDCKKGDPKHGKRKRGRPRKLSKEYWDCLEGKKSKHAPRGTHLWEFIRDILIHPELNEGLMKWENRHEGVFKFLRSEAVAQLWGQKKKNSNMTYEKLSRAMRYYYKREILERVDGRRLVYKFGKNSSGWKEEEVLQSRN
Procedure, shortened: as §1

ETV1 = ETV1 (Homo sapiens, UniProt P50549 1-477); conditions: protein: recombinant; tags: N-terminal GST; dsDNA, one strand shown
Sequence of ETV1 (P50549 whole entry): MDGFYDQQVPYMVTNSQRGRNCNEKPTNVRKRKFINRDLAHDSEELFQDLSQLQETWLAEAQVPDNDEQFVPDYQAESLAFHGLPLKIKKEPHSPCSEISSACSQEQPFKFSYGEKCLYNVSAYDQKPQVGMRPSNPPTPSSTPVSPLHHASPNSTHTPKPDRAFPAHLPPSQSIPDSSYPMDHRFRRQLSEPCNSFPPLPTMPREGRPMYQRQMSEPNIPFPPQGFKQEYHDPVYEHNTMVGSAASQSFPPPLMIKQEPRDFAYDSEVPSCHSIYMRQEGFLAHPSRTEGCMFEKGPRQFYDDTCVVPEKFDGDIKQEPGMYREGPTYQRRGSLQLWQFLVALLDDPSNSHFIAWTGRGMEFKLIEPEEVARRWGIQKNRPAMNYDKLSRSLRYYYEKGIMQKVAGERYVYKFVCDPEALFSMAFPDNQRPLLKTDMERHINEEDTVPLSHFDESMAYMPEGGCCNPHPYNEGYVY
Procedure, shortened: as §1

| Sequence | binding signal (FEV) | binding signal (ETV5) | binding signal (HSF1) | binding signal (SPIC) | binding signal (ELF4) | binding signal (ELK4) | binding signal (ETV2) | binding signal (ELF3) | binding signal (ETV1) |
| --- | --- | --- | --- | --- | --- | --- | --- | --- | --- |
| CTGAAG | 1.05 fold enrichment (6-mer frequency, TF over GST control) | 1.06 fold enrichment (6-mer frequency, TF over GST control) | 1.11 fold enrichment (6-mer frequency, TF over GST control) | 1.01 fold enrichment (6-mer frequency, TF over GST control) | 1.11 fold enrichment (6-mer frequency, TF over GST control) | 1.05 fold enrichment (6-mer frequency, TF over GST control) | 1.09 fold enrichment (6-mer frequency, TF over GST control) | 1.18 fold enrichment (6-mer frequency, TF over GST control) | 1.08 fold enrichment (6-mer frequency, TF over GST control) |
| CGCCGA | 1.21 fold enrichment (6-mer frequency, TF over GST control) | 1.13 fold enrichment (6-mer frequency, TF over GST control) | 1.2 fold enrichment (6-mer frequency, TF over GST control) | 1.18 fold enrichment (6-mer frequency, TF over GST control) | 1.26 fold enrichment (6-mer frequency, TF over GST control) | 1.28 fold enrichment (6-mer frequency, TF over GST control) | 1.16 fold enrichment (6-mer frequency, TF over GST control) | 1.03 fold enrichment (6-mer frequency, TF over GST control) | 1.15 fold enrichment (6-mer frequency, TF over GST control) |
| CCGTCC | 1.38 fold enrichment (6-mer frequency, TF over GST control) | 1.26 fold enrichment (6-mer frequency, TF over GST control) | 1.03 fold enrichment (6-mer frequency, TF over GST control) | 1.39 fold enrichment (6-mer frequency, TF over GST control) | 1.37 fold enrichment (6-mer frequency, TF over GST control) | 1.28 fold enrichment (6-mer frequency, TF over GST control) | 1.8 fold enrichment (6-mer frequency, TF over GST control) | 1.43 fold enrichment (6-mer frequency, TF over GST control) | 1.38 fold enrichment (6-mer frequency, TF over GST control) |
| ATGTGG | 1.2 fold enrichment (6-mer frequency, TF over GST control) | 1.09 fold enrichment (6-mer frequency, TF over GST control) | 1.04 fold enrichment (6-mer frequency, TF over GST control) | 1.18 fold enrichment (6-mer frequency, TF over GST control) | 1.15 fold enrichment (6-mer frequency, TF over GST control) | 1.27 fold enrichment (6-mer frequency, TF over GST control) | 1.28 fold enrichment (6-mer frequency, TF over GST control) | 1.26 fold enrichment (6-mer frequency, TF over GST control) | 1.12 fold enrichment (6-mer frequency, TF over GST control) |
| ACATAC | 1.13 fold enrichment (6-mer frequency, TF over GST control) | 1.17 fold enrichment (6-mer frequency, TF over GST control) | 1.07 fold enrichment (6-mer frequency, TF over GST control) | 1.11 fold enrichment (6-mer frequency, TF over GST control) | 1.21 fold enrichment (6-mer frequency, TF over GST control) | 1.01 fold enrichment (6-mer frequency, TF over GST control) | 1.32 fold enrichment (6-mer frequency, TF over GST control) | 1.25 fold enrichment (6-mer frequency, TF over GST control) | 1.15 fold enrichment (6-mer frequency, TF over GST control) |
| AGGAAA | 1.5 fold enrichment (6-mer frequency, TF over GST control) | 1.52 fold enrichment (6-mer frequency, TF over GST control) | 1.15 fold enrichment (6-mer frequency, TF over GST control) | 1.42 fold enrichment (6-mer frequency, TF over GST control) | 1.35 fold enrichment (6-mer frequency, TF over GST control) | 1.2 fold enrichment (6-mer frequency, TF over GST control) | 1.41 fold enrichment (6-mer frequency, TF over GST control) | 1.72 fold enrichment (6-mer frequency, TF over GST control) | 1.46 fold enrichment (6-mer frequency, TF over GST control) |
| ACACGA | 1.1 fold enrichment (6-mer frequency, TF over GST control) | 1.15 fold enrichment (6-mer frequency, TF over GST control) | 1.02 fold enrichment (6-mer frequency, TF over GST control) | 1.11 fold enrichment (6-mer frequency, TF over GST control) | 1.2 fold enrichment (6-mer frequency, TF over GST control) | 1.16 fold enrichment (6-mer frequency, TF over GST control) | 1.08 fold enrichment (6-mer frequency, TF over GST control) | 1.01 fold enrichment (6-mer frequency, TF over GST control) | 1.1 fold enrichment (6-mer frequency, TF over GST control) |
| ACTCAC | 1.24 fold enrichment (6-mer frequency, TF over GST control) | 1.18 fold enrichment (6-mer frequency, TF over GST control) | 1.07 fold enrichment (6-mer frequency, TF over GST control) | 1.25 fold enrichment (6-mer frequency, TF over GST control) | 1.24 fold enrichment (6-mer frequency, TF over GST control) | 1.18 fold enrichment (6-mer frequency, TF over GST control) | 1.24 fold enrichment (6-mer frequency, TF over GST control) | 1.31 fold enrichment (6-mer frequency, TF over GST control) | 1.15 fold enrichment (6-mer frequency, TF over GST control) |
